Cav32 inh: inhibitors of human Cav3.2 T-type calcium channel; Cav3.2-expressing cells, Fluo-4 calcium fluorescence FDSS; stronger effect = lower value; B-score at 10 µM; AID 449739; O95180; 4% of 100,000 active;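 active means single-dose well whose peak fluorescence ratio is a statistical outlier from its plate by either plate-standardised score or position-corrected B-score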
PostGolgi ctrl: inhibits growth of the yeast control strain; efflux-deficient yeast background strain, growth absorbance A615, 16 h; inhibition, % at 10 µM; 5% of 98,000 active
DAT uptake mod: modulates human dopamine transporter uptake under cocaine; Q01959; LLC-PK1 hDAT cells, [14C]-dopamine uptake with cocaine IC80; actives deviate in either direction; B-score at 10 µM; 1.3% of 110,000 active; AID 449768;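 active means Z score or B-score, a plate-position-corrected score, falls beyond the plate's 99.7% confidence bounds, in either direction; inactive means both scores lie inside the 99.7% bounds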;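 further: scored against the spread of the other compound wells on the same plate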
PLAP act: human PLAP activation; P05187; purified PLAP enzyme, luminescent substrate read-out; stronger effect = higher value; activation fold at 20 µM; 1.2% of 96,000 active; AID 696; in the data active means activation fold above about 2
Target sequence (P05187 whole entry, looked up): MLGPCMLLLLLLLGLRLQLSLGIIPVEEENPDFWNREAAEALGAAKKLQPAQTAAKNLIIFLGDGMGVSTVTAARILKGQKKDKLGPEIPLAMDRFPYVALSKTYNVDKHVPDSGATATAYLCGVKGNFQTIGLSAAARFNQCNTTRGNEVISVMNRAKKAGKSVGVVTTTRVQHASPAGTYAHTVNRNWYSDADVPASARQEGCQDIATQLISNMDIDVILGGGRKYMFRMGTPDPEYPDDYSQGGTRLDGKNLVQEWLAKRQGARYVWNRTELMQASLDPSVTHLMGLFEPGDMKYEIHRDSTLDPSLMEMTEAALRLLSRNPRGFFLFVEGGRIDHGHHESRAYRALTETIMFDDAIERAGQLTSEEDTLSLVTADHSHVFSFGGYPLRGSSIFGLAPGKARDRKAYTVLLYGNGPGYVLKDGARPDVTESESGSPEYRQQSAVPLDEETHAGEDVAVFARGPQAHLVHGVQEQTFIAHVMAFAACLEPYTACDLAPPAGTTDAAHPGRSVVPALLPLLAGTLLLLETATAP
PostGolgi yeast: growth inhibition of a yeast mutant, post-Golgi transport screen; post-Golgi transport phenotypic cell assay; inhibition, % at 10 µM; 0.9% of 98,000 active; AID 739;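 further: yeast cells grown in 1536-well plates; yeast grown about 18 h at 30C before absorbance read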
Starred values were filed as active, the others as inactive; . = not tested or not shown. An excerpt weighted towards active compounds, which were near 9.6% of everything screened. Unless noted, no stated cut-off is given here; in the data, active means inhibition above about 30%; inactive means the rest.

SMILES | Cav32 inh | PostGolgi ctrl | DAT uptake mod | PLAP act | PostGolgi yeast
O=C1c2ccccc2NC(c2cccc(Cl)c2)N1N=C1CCCCCC1 (stereo not given) | -3.88* | 21.6 | . | 0.9 | -2.4
Cc1noc(C)c1COc1ccc(C(=O)OC(C)C(=O)Nc2ccc(N3CCOCC3)cc2)cc1 (stereo not given) | 1.12 | 4.4 | -1.84 | 1 | 12.8
COc1cc(-c2c(C#N)c(N)nc3c2c(C)nn3-c2ccc(C)c(C)c2)cc(OC)c1OC | -4.82* | 19.6 | 0.96 | 1.8 | 16.3
Cc1cc(SCNC(=O)c2ccccc2)ncn1 | 0.876 | 5.8 | 0.31 | 1 | -4.0
O=C(CN1C(=O)C2C3C=CC(C3)C2C1=O)Nc1nc2ccccc2[nH]1 (stereo not given) | -1.11 | 0.9 | -0.451 | 1.8 | 0.2
Cc1ccc(/C=C(/C#N)C(=O)NC(=O)Oc2ccccc2)cc1 | 0.245 | 4.1 | 0.103 | 1.2 | -0.7
Cc1ccc(-n2nnnc2SC(C)C(N)=O)c(C)c1 (stereo not given) | 0.00731 | 6.0 | 0.456 | 0.9 | 14.0
CCOc1ccc(C(=O)CN2CCN(S(=O)(=O)c3ccc(Cl)cc3)CC2)cc1 | 0.613 | 32.0* | -0.146 | 0.9 | 0.6
Cn1c(SCC(=O)C(C)(C)C)nnc1-c1cccnc1 | . | -13.4 | -0.601 | 1 | -9.8
CC1(c2nnc(-c3cccc(Cl)c3)o2)CC(c2cccnc2)=NO1 (stereo not given) | 1 | . | 0.0124 | . | .
COc1ccc(-n2ccnc2SCC(=O)Nc2ccccc2)cc1 | -1.47 | 36.8* | 1.7 | 1.1 | 5.7
Cc1nc(NC(=O)c2cc3c(s2)CCCCC3)sc1C(=O)N(C)C | 0.0907 | 9.7 | 2.32* | 1 | -7.3
O=C(c1ccccc1)N1CC(COc2ccccc2)OC(c2ccco2)O1 (stereo not given) | -4.03* | 9.5 | -0.315 | 1.2 | 0.5
Cc1oc(-c2ccccc2F)nc1CN1CCC(C(=O)NCc2cccnc2)CC1 | 0.193 | 3.5 | 0.542 | 1.4 | 2.1
COC(=O)c1cc2occc2n1Cc1c(F)cccc1Cl | -0.491 | 11.5 | -0.00891 | 1.1 | -3.3
Cn1c(=O)n(C/C=C/c2ccccc2)c(=O)c2c1nc1n2CCCN1Cc1ccccc1 | -2.65 | 32.4* | 1.01 | 1.2 | -0.8
Cc1ccc(CCNC(=O)CS(=O)Cc2nc(-c3cccc(C)c3)oc2C)cc1 (stereo not given) | -5.19* | 9.6 | -0.092 | 1.6 | 0.8
NC(=O)c1ccsc1NC(=O)c1ccc(S(=O)(=O)N2CCCCC2)cc1 | . | 50.9* | 1.61 | 0.8 | -4.0
Cc1c(Cl)c([N+](=O)[O-])nn1CC(=O)NC1CCCCC1 | 0.0566 | 5.4 | -2.07 | 1 | 0.8
CCCCNc1nc(N(C)c2ccccc2)nc(-n2ccnc2)n1 | -0.558 | 68.9* | 0.728 | 1 | 96.0*
O=C(NC(=O)N1CCN(c2ccccc2F)CC1)c1ccccc1 | 0.73 | 15.0 | 0.489 | 1.2 | 2.8
CCOC(=O)c1ccccc1NS(=O)(=O)c1ccccc1 | -0.159 | 36.5* | 0.339 | 0.9 | -2.9
Cc1cnn(C(=S)NCC2CCCO2)c1 (stereo not given) | -0.187 | -5.9 | -0.719 | 2.1* | 7.1
COc1ccc(-c2cc(C(=O)NCc3cccnc3)no2)cc1 | 1.59 | 1.2 | 1.04 | 1 | 3.5
O=C(CNC(=O)c1ccc(Cl)cc1Cl)NCCCn1ccnc1 | 0.232 | -2.9 | -0.818 | 0.8 | -0.2
SMILES | Cav32 inh | PostGolgi ctrl | DAT uptake mod | PLAP act | PostGolgi yeast
COc1ccc(-n2c(Cc3cccn3C)nnc2SCC(=O)Nc2ccc(C)cc2C)cc1 | -6.28* | 10.8 | -0.614 | 1.6 | -3.5
O=C(c1ccccc1)N1CCCC(c2nc3c(nnn3Cc3ccccc3)c(=O)[nH]2)C1 (stereo not given) | 0.266 | -2.3 | 2.16 | 1.3 | -7.2
COC(=O)C(Cc1cnc(Cl)s1)(C(=O)OC)c1ccc(C(F)(F)F)cc1[N+](=O)[O-] | -8.63* | 12.5 | -0.667 | 1.4 | 14.5
Cc1c(C(=O)NCCC2=CCCCC2)oc2ccc(S(=O)(=O)N3CCC4(CC3)OCCO4)cc12 | -5.56* | 9.0 | 0.839 | 1.4 | -22.4
COc1ccc(N2CCN(CCCNS(=O)(=O)c3ccc4c(c3)oc(=O)n4C)CC2)cc1 | 0.445 | 31.8* | -0.128 | 1.4 | -6.8
CC1CCN(S(=O)(=O)c2ccc3ccccc3c2)CC1 | -2.17 | 33.6* | -0.11 | 0.5 | 5.5
CCCCNC(=O)Nc1ccccn1 | 0.141 | 33.1* | 0.338 | 1.1 | 3.6
O=C(CCc1ccccc1)NC(NC(=S)Nc1cccc(Cl)c1)C(Cl)(Cl)Cl (stereo not given) | -2.1 | . | 2.67 | . | .
CCn1c(NC(=O)Nc2cccc(C)c2C)cc2sccc21 | . | 17.3 | . | 0.8 | -4.3
Cc1ccc(C)c(N2CCN(CC(=O)Nc3ccc([N+](=O)[O-])cc3C(=O)Nc3ccccc3F)CC2)c1 | -1.17 | 37.6* | 0.146 | 0.9 | -4.6
CCOC(=O)C1=C(C)Nc2nnnn2C1c1ccc(OC)c(Br)c1 (stereo not given) | -2.07 | 3.7 | 0.344 | 1.1 | -0.8
Cc1cccc(OCc2nc(C#N)c(N3CC(C)CC(C)C3)o2)c1 (stereo not given) | -7.34* | 11.7 | 0.721 | 1.4 | -2.6
CCCOc1ccc(C2=NNC(c3cccs3)=Nc3ccc(OC)cc32)cc1 | -4.49 | . | 0.554 | . | .
O=C(Cc1ccccc1)NCc1nc2ccccc2[nH]1 | 0.0591 | . | -0.402 | . | .
O=C(OCc1ccc(Cl)cc1Cl)c1cccnc1Cl | -0.686 | 4.8 | -8.56* | 1.2 | 5.2
Clc1ccccc1CSc1ncn(-c2ccccc2)n1 | -1.97 | . | -0.709 | . | .
COc1ccc(-c2noc(-c3ccccc3C(=O)N3CCOCC3)n2)cc1 | -0.728 | -5.5 | 0.234 | 1 | 4.1
CC(C)=CC1C(C(=O)Nc2ccc(Br)cn2)C1(C)C (stereo not given) | . | 11.8 | . | 1 | -0.6
Cc1cccc(-c2noc(CN(C(=O)C(c3ccccc3)c3ccccc3)C(C)C)n2)c1 | -6.72* | 22.9 | 0.45 | 1.3 | 6.6
CCOC(=O)c1c(C)n(C)c2ccc(OCCN(C)C)cc12 | . | 10.7 | . | 1.8 | 2.7
COc1ccc(NC(=S)NNC(=O)C(C)n2nc(C)c([N+](=O)[O-])c2C)cc1 (stereo not given) | -0.461 | 8.8 | -0.557 | 2.3* | -7.7
CCOC(=O)c1oc2ccccc2c1CN1CCN(C(=O)c2ccccc2)CC1 | -0.846 | -4.1 | 2.8* | 1.4 | 8.8
CCSc1nnc(NC(=O)CSc2nccn2-c2cccc(C)c2C)s1 | -7.08* | 17.5 | 1.61 | 1.1 | -5.0
COc1ccc(SC[C@H](CC(C)C)N2CCN(CCc3ccccc3)CCC2=O)cc1 | -2.51 | . | 1.99 | . | .
O=C(NC(=S)N1CCCCC1)C12CC3CC(CC(C3)C1)C2 | 0.692 | 33.3* | 0.0178 | 0.9 | 20.7
COC(=O)CN1C(=S)N(c2ccc(Cl)cc2)C(=O)C1CC(=O)Nc1ccc(Cl)cc1 (stereo not given) | . | 25.3 | . | . | -2.7
O=S(=O)(c1cc(Cl)cc(Cl)c1)N1CCCC1c1nc2ccccc2s1 (stereo not given) | 0.766 | 8.2 | -0.624 | . | -4.0
CCOc1ccc(C(=O)N/N=C/c2ccc(-c3ccc(S(=O)(=O)Nc4ncccn4)cc3)o2)cc1 | 0.801 | 9.7 | -1.22 | 2.1* | 0.2
CCOc1ccccc1C(=O)N(Cc1ccccc1)Cc1cc2cc3c(cc2[nH]c1=O)OCCO3 | 0.0801 | . | -0.298 | . | .
CCCn1nnc(NC(=O)C(c2ccccc2)c2ccccc2)n1 | -0.591 | 7.6 | -0.0351 | 0.9 | 34.2*

From PubChem
